Measurements taken from ChEMBL document CHEMBL3988442, “University of Dundee, Small-Polar-MMV Screening Library” (2021).
Among all 48,000 compounds or so, about 13,000 (27%) showed an effect of 50% or more. The list shows a part of the results.

The molecules below were run on Wolbachia pipientis (assay: Anti-Wolbachia Cell-Based Screen). Settings: 5 µM.
Type: functional
Parameters: scale not given: in the data most compounds retested in dose-response had high values

Structure (SMILES)	Percent Effect [%]
CC(SCCC(=O)NC(N)=O)c1cccc(F)c1 (configuration not stated)	-9.647
CCCc1nccn1CCn1cnc2ccsc2c1=O	-10.48
COc1ccc(OC)c(-c2nc(CN(C)Cc3nncn3C)c(C)o2)c1	0.1711
Cc1ccccc1CN1CCN(Cc2nccn2C)CC1	-1.21
Cc1ccc(NS(C)(=O)=O)c(C(=O)NCCC(=O)NC(C)C)c1	-8.186
CNC(=O)CCNC(=O)c1cc(Br)c2c(c1)OCCO2	13.5
Cc1cnn(CC2CCCN2CC(=O)N(C)Cc2cnn(C)c2)c1 (configuration not stated)	-0.6585
CC(C)(C)NS(=O)(=O)c1ccccc1CNCc1ccccc1	8.138
CN(Cc1noc2c1CCCC2)C(=O)CN1C(=O)CSc2ccccc21	0.5887
CN(Cc1cccc(F)c1)C(=O)CS(=O)(=O)Cc1c(Cl)cccc1Cl	-4.804
CCOc1ccc(CN2C(=O)CC3(CCCC3)C2=O)nc1	-27.44
O=C(c1ccc2nncn2c1)N1CCSC2(CCCCC2)C1	-6.872
NC(=O)c1cccc(C2CCN(c3ncccn3)CC2)n1	105.7
Cc1cc(N(C)C)nc(C2CCCN2)n1.Cl.Cl (configuration not stated)	137.4
CC(NC(=O)NCc1ccc(Cl)s1)c1ccccn1 (configuration not stated)	3.359
Cc1cc(C(=O)N2CCC(C)CC2)ccc1NS(C)(=O)=O	7.517
Cc1n[nH]c(C)c1CC(=O)N1CC[C@@](C)(O)[C@H](Oc2ccccc2)C1	132.6
O=C(CCc1ccc(Br)cc1)NCCc1nnc[nH]1	7.079
Cc1[nH]ncc1CCCNC(=O)N1CCC(CC(N)=O)CC1	-1.64
C/C=C(\C)CN1C[C@H](c2cccc(OC)c2)[C@@H](N)C1	1.044
O=C1N[C@@H]2CCN(C(=O)N3CCOCC3)[C@@H]2C(=O)N1Cc1ccccc1	7.346
O=S1(=O)CCC(CNS(=O)(=O)N2CCc3ccccc3C2)C1 (configuration not stated)	5.684
CCCN1CC2(CCN(C)CC2)CC1C(=O)NCCn1ccc(C)n1 (configuration not stated)	5.137

Structure (SMILES)	Percent Effect [%]
Cc1cnc(C(=O)N2CCCC(Cn3cc(C4CC4)nn3)C2)cn1 (configuration not stated)	1.892
Cc1ccc(-n2nnc(C(=O)O)c2C)c(C)c1	89.24
Cc1cc(NC(C)C(=O)NCc2ccccc2)nc(-c2ccncc2)n1 (configuration not stated)	6.15
O=C(O)C(F)(F)F.O=C(O)C(F)(F)F.O=C(O)C(F)(F)F.c1cncc(OCc2n[nH]c3c2CN(Cc2cccs2)C3)c1	-32.3
CN1N=C(C(=O)NCc2ccc3c(c2)CCCN3C)CCC1=O	13.95
CN(CCC(O)c1ccccc1)Cc1ccccc1C#N (configuration not stated)	111.8
CCN1CCN(C2CCN(CCOc3ccc(F)cc3)CC2)C1=O	105.5
Cc1nccc(CNC(=O)NCC(C)Oc2ccccc2F)n1 (configuration not stated)	-7.985
CCC(O)c1nc2c([nH]1)CC(C)(C)CNC2=O (configuration not stated)	130.2
CN(C)c1cc(C(=O)NCC2(c3cccc(F)c3)CCOCC2)ccn1	-10.3
COc1ccsc1C(=O)Nc1cc(Cl)c(=O)n(C)c1	-0.9546
Cc1noc(C)c1C(C)C(=O)N1CCCN(C)c2ccc(Cl)cc21 (configuration not stated)	111.8
c1ccc(OCc2ccncc2)c(CNC2CCc3ncnn3C2)c1 (configuration not stated)	-0.3287
CCc1nccn1C1CCCN(C(=O)CCCc2ccccn2)C1 (configuration not stated)	115.4
CN1CCC(Cc2noc(-c3cn(Cc4ccc(F)cc4)nn3)n2)CC1	-9.878
CC(C)Nc1nc2c(s1)C(=O)CN(C(=O)NCCc1ccccc1)C2	113.9
Cc1nccc(-c2ccccc2)c1C(=O)N1CCC2(CCCO2)CC1	-10.01
CCc1ccc(CN2Cc3nccn3CC(Cn3cncn3)C2)o1.O=C(O)C(F)(F)F (configuration not stated)	101.6
N#Cc1ncn(CC(=O)Nc2cc(Cl)ccc2F)n1	-2.838
OC1CN(Cc2ccccc2)CCN(c2ccncc2)C1 (configuration not stated)	12.72
COCCn1nc(C(=O)N(C)Cc2cccnc2)ccc1=O	131.6
CN1C[C@@H](NC(=O)c2cc(F)cc(F)c2)C[C@H]1C(=O)NCc1ncc[nH]1	4.795
CCN(Cc1nccn1C)C(=O)c1ccc(NCc2ccccc2)nc1	-22.31

Structure (SMILES)	Percent Effect [%]
CN1C(=O)C(C)(C)COc2cc(NS(=O)(=O)c3ccccc3)ccc21	19.53
C[C@@H]1CN(C2(C(=O)N3CCCCCC3)Cc3ccccc3C2)C[C@H](C)O1	10.21
O=C1COC2(CCN(Cc3ccncc3)CC2)CN1CC1CC1	-5.616
CC(CC#N)n1ccc(C(F)(F)F)n1 (configuration not stated)	86
COc1ccc2[nH]nc(CN3CCC(C(C)N4CCCC4)CC3)c2c1 (configuration not stated)	-10.16
CC(C)OC(=O)NCc1ccc(NCc2cnn(C(C)(C)C)c2)cc1	104.7
CCC(O)CN1CCN(C(=O)c2cccc3[nH]ncc23)CC1 (configuration not stated)	10.02
CC1(C)CNC(=O)c2nc(CCN3CCC(O)CC3)[nH]c2C1	-46.57
Cc1[nH]c(-c2ccccc2)nc1C(=O)N1CCc2[nH]cnc2C1C(=O)O (configuration not stated)	-27.35
Cc1nn(C)c2nc(N3CCNC(=O)C3Cc3ccccc3)sc12 (configuration not stated)	4.207
CCCn1nccc1S(=O)(=O)N1CCC2(CCCN(C(C)C)C2=O)C1 (configuration not stated)	7.399
COCC1CN(c2ncccn2)Cc2cnn(CC3CC3)c21 (configuration not stated)	112.4
Cc1ccc(-n2c(COCC(=O)O)nc3c(C)cccc32)nc1	-11.98
COc1ccc(C(=O)NCCCC2(C3OCCO3)CCOCC2)cc1	0.9631
COc1cc2c(cc1-c1nc3c(cnn3C(C)C)[nH]1)OCO2	0.2831
N[C@H]1CN(C(=O)Cc2ccc(CO)cc2)C[C@@H]1C1CC1	-4.225
CC(C)Oc1ccc(CN2CCC(c3n[nH]c4ncccc34)CC2)cc1	97.82
O=C1NCCO[C@H]2CN(C(=O)CCc3ccccc3Cl)CC[C@@H]12	-36.6
CN(C)C(=O)NCC(=O)N(C)Cc1cc(-c2ccccc2)no1	2.31
O=C(C1SCCc2sccc21)N1CCN(C2CC2)C(=O)C1 (configuration not stated)	-5.096
CC(C)Oc1ncccc1CNC(=O)c1cc[nH]n1	6.018
